Data on 40 compounds can be found in PubChem BioAssay (Tox21).

Inconclusive results are not listed. A number with no mark means an inactive call. Activity calls are given as the source filed them. Calls come from the whole dose curve; as a rule, active = well fitted cell-killing curve with a large enough effect in the repeat runs; inconclusive = weak or mixed curves; inactive = flat fitted curve, though single readings scatter.
% is set by controls: 0 for no effect and ±100 for the full control effect; potency is the fitted concentration of half-maximal effect.

A short description of the assay: qHTS RealTime-Glo MT Cell Viability Assay in HepG2 cells - 32 hour (AID 1224877). Note: nearly all actives have a fitted effect of over 55% in size. Particulars: RealTime-Glo luminescence; series mostly up to 76.8 µM; activity change, negative = cytotoxic: at the top concentration. From the text:
U.S. Tox21 Program National Center for Advancing Translational Sciences [NCATS] NIH Chemical Genomics Center [NCGC] U.S. Environmental Protection Agency [EPA] National Institutes of Environmental Health Sciences [NIEHS] National Toxicology Program [NTP] U.S. Food and Drug Administration [FDA] Tox21 Assay Overview: Measure of cell viability is critical in the cell-base assay. Analysis of cell viability is necessary for the characterization of cell responses to cytotoxic drugs and environmental stress. A RealTime-Glo MT Cell Viability Assay to monitor cell viability in real time of continues cell culture during 40 hours of compound treatment was used to screen Tox21 10K library compounds in HepG2 cells. The RealTime-Glo MT Cell Viability Assay is a nonlytic, homogeneous, bioluminescent method to measure cell viability in real time using a simple, plate-based method. The assay involves adding NanoLuc luciferase and a cell-permeant prosubstrate to cells in culture. Viable cells reduce the proprietary prosubstrate to generate a substrate for NanoLuc luciferase. This substrate diffuses from cells into the surrounding culture medium, where it is rapidly used by the NanoLuc Enzyme to produce a luminescent signal. The signal correlates with the number of viable cells, making the assay well suited for cytotoxicity studies.
Tox21 Assay Protocol Summary: The mixture of HepG2 cell suspension and reagents were dispensed at 600cells/6 ul/well in 1536-well tissue culture treated black solid bottom plates using a Multidrop dispenser. After the assay plates were incubated at a 37 C/5% CO2 incubator for 5 hours, 23 nL of compounds dissolved in DMSO, positive and negative controls was transferred to the assay plate by a pintool work station. The plates were incubated at 37 C for 40 hours. The luminescence intensity were measured at 0h, 8h, 16h, 24h, 32h and 40h time points using ViewLux plate reader during compound treatment.
(In general: Quantitative high-throughput screening tests each substance at several concentrations.)
Turning to `Nc1cc(Cl)ccc1O`, the “activity change, negative = cytotoxic” value is 1.69%.

Regarding `ClC(Cl)(Cl)C(Cl)(Cl)Cl`, the “activity change, negative = cytotoxic” value was 0.42%.

For `O=S(=O)(O)C(F)(F)C(F)(F)C(F)(F)C(F)(F)C(F)(F)C(F)(F)F`, the “activity change, negative = cytotoxic” value is 5.93%.

For `CCC(=O)c1ccccc1`, the “activity change, negative = cytotoxic” value was 0.0124%.

For the compound `N#CC(CCc1ccc(Cl)cc1)(Cn1cncn1)c1ccccc1` (stereo not given), the Potency was 43.6 µM (active).

As to `CC(C)(C)C(=O)C(Oc1ccc(Cl)cc1)n1cncn1` (stereo not given), the “activity change, negative = cytotoxic” value was -2.32%.

For the compound `C#CCN1C(=O)COc2cc(F)c(N3C(=O)C4=C(CCCC4)C3=O)cc21`, the “activity change, negative = cytotoxic” value is 1.18%.

For `O=C(NCO)NCO`, the “activity change, negative = cytotoxic” value is 4.58%.

For `CCCCCCBr`, the “activity change, negative = cytotoxic” value was 4.6%.

`COC(=O)C(C)Oc1ccc(Oc2ccc(Cl)cc2Cl)cc1` (stereo not given): the “activity change, negative = cytotoxic” value was -4.64%.

For the compound `COC(=O)c1ccccc1S(=O)(=O)NC(=O)Nc1nc(C)cc(C)n1`, the “activity change, negative = cytotoxic” value is -1.07%.

Regarding `Cc1coc2c1CCC(C)C2` (stereo not given), the “activity change, negative = cytotoxic” value was -3.44%.

On to `CCOP(=S)(Oc1cnc(C(C)(C)C)nc1)OC(C)C` (stereo not given), for which the “activity change, negative = cytotoxic” value was -8.13%.

`OC(c1ccccc1)(c1ccccc1)C1CCNCC1`: the “activity change, negative = cytotoxic” value is -3.58% [at 35.3 µM].

On to `CC1(C)CON(Cc2ccccc2Cl)C1=O`, for which the “activity change, negative = cytotoxic” value was -3.85%.

For `CC(C=O)Cc1ccc2c(c1)OCO2` (stereo not given), the “activity change, negative = cytotoxic” value is 1.42%.

On to `CCC(C)n1c(=O)[nH]c(C)c(Br)c1=O` (stereo not given), for which the “activity change, negative = cytotoxic” value was 1.41%.

Consider `N#CCBr`, for which the “activity change, negative = cytotoxic” value was 1.13%.

`Cc1cnc[nH]1`: the “activity change, negative = cytotoxic” value is -0.384%.

As for `CCOC(=O)/C=C(C)/C=C/C[C@@H](C)CCCC(C)C`, the “activity change, negative = cytotoxic” value was 1.55%.

Turning to `CCCSC(=O)Cl`, the “activity change, negative = cytotoxic” value was -2.06%.

On to `Cc1ncc(CNC(=O)N(CCCl)N=O)c(N)n1`, for which the “activity change, negative = cytotoxic” value is 2.8% [at 35.3 µM].

As for `CC(C)COP(=O)(OCC(C)C)OCC(C)C`, the “activity change, negative = cytotoxic” value is -1.34%.

With `O=[N+]([O-])c1ccc(CBr)cc1`, the “activity change, negative = cytotoxic” value is -0.437%.

With `COC(=O)C(c1ccccc1)C1CCCCN1` (stereo not given), the “activity change, negative = cytotoxic” value is 2.12%.

Consider `Cc1nnc2n1-c1sc(CCC(=O)N3CCOCC3)cc1C(c1ccccc1Cl)=NC2`, for which the “activity change, negative = cytotoxic” value was 1.94% [at 35.3 µM].

Consider `NC1=NC(=O)C(c2ccccc2)O1` (stereo not given), for which the “activity change, negative = cytotoxic” value is 2.43% [at 35.3 µM].

For the compound `ClC(Cl)C(Cl)Cl`, the “activity change, negative = cytotoxic” value is 2.47%.

On to `Cc1ncc2n1-c1ccc(Cl)cc1C(c1ccccc1F)=NC2`, for which the “activity change, negative = cytotoxic” value is -4.43% [at 35.3 µM].

`O=P(O)(Oc1ccccc1)Oc1ccccc1`: the “activity change, negative = cytotoxic” value was 4.22%.

For `CC(C1CC1)C(O)(Cn1cncn1)c1ccc(Cl)cc1` (stereo not given), the “activity change, negative = cytotoxic” value was -4.9%.

In the case of `O=C1OC(CCN2CCCCC2)OC1(c1ccccc1)c1ccccc1` (stereo not given), the “activity change, negative = cytotoxic” value was -6.25% [at 35.3 µM].

Take `Cc1cc(C)nc(Nc2ccccc2)n1`: the “activity change, negative = cytotoxic” value was 1.29%.

On to `NC(=O)c1cc([N+](=O)[O-])cc([N+](=O)[O-])c1`, for which the “activity change, negative = cytotoxic” value is 2.94% [at 35.3 µM].

Consider `ClCCOCOCCCl`, for which the “activity change, negative = cytotoxic” value was -0.931%.

Take `CCOP(=S)(OCC)SCSc1ccc(Cl)cc1`: the “activity change, negative = cytotoxic” value was -4.24%.

With `CCCSP(=S)(OCC)Oc1ccc(Cl)cc1Cl` (stereo not given), the “activity change, negative = cytotoxic” value is -10.2%.

Regarding `CCC(Cl)[N+](=O)[O-]` (stereo not given), the “activity change, negative = cytotoxic” value was -0.746%.

Regarding `CC(Oc1ccc(Oc2ncc(C(F)(F)F)cc2Cl)cc1)C(=O)O` (stereo not given), the “activity change, negative = cytotoxic” value was -3.28%.

For the compound `CC(CCc1ccccc1)NC(C)C(O)c1ccc(O)cc1` (stereo not given), the “activity change, negative = cytotoxic” value is -4.74% [at 35.3 µM].
